Screening data deposited in PubChem by The Scripps Research Institute Molecular Screening Center.
HTR5A inv ctr = HTR5A inverse agonism, opioid heterodimer counter-screen; HTR5A cell line, luminescence; inhibition, % at 9.3 µM; P47898; actives 0.083% (n = 340,000); in the data active = inhibition mostly above about 23%, no sharp cut-off; inactive = mostly below about 18%;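 also: 0% = cells with DMSO and 100% = no-cell wells with DMSO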
MOR-DOR inv ag-1 = inverse agonists of human mu-delta opioid receptor heterodimerization; P35372+P41143; cell-based MOR-DOR heterodimer luminescence, inverse agonism; inhibition, % at 9.3 µM; actives 0.21% (n = 340,000); AID 504357; in the data active = inhibition above about 22%, passing the limit was not always enough;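 also: 0% = cells with DMSO and 100% = wells without cells with DMSO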
Target sequence (P35372 whole entry, looked up): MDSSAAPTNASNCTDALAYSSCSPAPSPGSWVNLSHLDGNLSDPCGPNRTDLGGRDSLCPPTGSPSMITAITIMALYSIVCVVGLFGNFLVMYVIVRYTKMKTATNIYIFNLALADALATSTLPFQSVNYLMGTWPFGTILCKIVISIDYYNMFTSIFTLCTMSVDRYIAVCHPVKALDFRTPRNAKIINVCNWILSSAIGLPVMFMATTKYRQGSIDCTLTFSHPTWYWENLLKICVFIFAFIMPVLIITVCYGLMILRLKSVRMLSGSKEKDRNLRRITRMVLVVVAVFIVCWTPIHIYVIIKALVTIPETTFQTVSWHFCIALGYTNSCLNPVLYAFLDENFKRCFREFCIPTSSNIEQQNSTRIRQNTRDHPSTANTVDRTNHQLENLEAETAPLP
Target sequence (P41143 whole entry, looked up): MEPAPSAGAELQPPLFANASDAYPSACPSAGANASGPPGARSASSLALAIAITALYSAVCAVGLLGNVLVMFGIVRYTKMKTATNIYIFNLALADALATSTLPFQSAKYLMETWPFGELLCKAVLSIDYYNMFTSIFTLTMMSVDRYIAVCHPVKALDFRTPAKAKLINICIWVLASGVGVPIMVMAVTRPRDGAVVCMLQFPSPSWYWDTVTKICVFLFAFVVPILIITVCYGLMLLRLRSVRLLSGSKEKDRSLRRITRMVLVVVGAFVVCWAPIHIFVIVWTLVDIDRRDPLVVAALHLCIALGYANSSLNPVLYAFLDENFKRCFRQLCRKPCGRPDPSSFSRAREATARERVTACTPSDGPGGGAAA
MsrA inh = inhibitors of bovine MsrA | purified bovine MsrA, absorbance read-out | inhibition, % at 15.5 µM | actives 0.75% (n = 360,000); in the data active = inhibition above about 4.5%;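 also: 0% = vehicle wells with enzyme and 100% = reference inhibitor wells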
MsrA act = bovine methionine sulfoxide reductase A activation | purified bovine MsrA, absorbance read-out | activation, % at 10.6 µM | actives 0.3% (n = 360,000); in the data active = activation above about 7.5%;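 also: 0% = vehicle and 100% = reference activator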
OPRM1-OPRD1 ag = OPRM1-OPRD1 heterodimerization agonism; P35372+P41143; cells, luminescence; activation, % at 9.3 µM; actives 0.3% (n = 340,000); AID 504326; in the data active = activation above about 18%;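 also: 0% = vehicle-treated cells and 100% = reference agonist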
HTR5A ag = activates human HTR5A in OPRM1-OPRD1 agonist counter-screen | P47898 | HTR5A agonist assay, luminescence, cell-based | activation, % at 9.3 µM | actives 0.61% (n = 340,000) | AID 504692; in the data active = activation mostly above about 9.5%, no sharp cut-off; inactive = mostly below about 7.6%;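 also: 0% = cells with vehicle only and 100% = reference agonist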
MOR-DOR inv ag-2 = counter-screen for HTR5A inverse agonists: OPRM1-OPRD1 heterodimerization inverse agonism. shares compounds with HTR5A inv ctr. U2OS counter-screen cells, complementation luminescence. inhibition, % at 9.3 µM. 190 tested, under 10 active. AID 504912;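 also: 0% = cells with DMSO and 100% = wells without cells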
HTR5A inv confrm = HTR5A (human) inverse agonism, confirmation; shares compounds with HTR5A inv ctr; HTR5A-expressing cells, luminescence; inhibition, % at 9.3 µM; 190 tested, under 10 active; AID 504916;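 also: 0% = cells with DMSO and 100% = no cells with DMSO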
* hit, by the source's call; · = no result shown. In the library only some 1.9% were active in any assay of this set; here they are far more common. Unless noted, no rule for the calls is given here.

SMILES	HTR5A inv ctr	MOR-DOR inv ag-1	MsrA inh	MsrA act	OPRM1-OPRD1 ag	HTR5A ag	MOR-DOR inv ag-2	HTR5A inv confrm
O=C(CN1CCOCC1)Nc1ccc([N+](=O)[O-])cc1Br	6	-7	1	-2	1	-1	·	·
COc1ccc(N2CCN(C(=O)C(=O)c3cn(CC(=O)N4CCOCC4)c4ccccc34)CC2)cc1	-1	9	2	0	-2	1	·	·
Cc1ccc2ccc(C(Nc3cccc(C(F)(F)F)c3)c3cccnc3)c(O)c2n1 (stereo not given)	89*	-24	0	-3	4	-32	-11	-13
CC(C)(C)c1cc(C(=O)NNC(=O)Nc2ccccc2)n(Cc2ccccc2)n1	-5	-56	-2	-3	11	9	·	·
O=C(/C=C/c1ccc(F)cc1)NC(=S)NNC(=O)[C@H]1C[C@@H]1c1ccccc1	48*	20	0	-1	-4	-12	-40	-56
O=[N+]([O-])c1ccc(N/N=C/c2ccc(O)c(O)c2O)c(S(=O)(=O)N2CCOCC2)c1	27*	4	2	-6	-1	-10	8	5
CCC(C)NS(=O)(=O)c1ccc(OCC(=O)NCc2ccc(OC)cc2)cc1 (stereo not given)	-26	3	1	-4	-1	-3	·	·
CC(=O)N1CCc2ccccc2C1CC(=O)O (stereo not given)	43*	6	1	6	-1	2	-13	-14
O=[N+]([O-])c1ccc(S(=O)(=O)Nc2cccc(-c3ccc(N4CCOCC4)nn3)c2)cc1	43*	-35	1	-8	5	-1	-21	-13
CC(=O)Nc1cc(-c2cccc(C(=O)N(C)C)c2)cn2c(-c3ccc(F)c(Cl)c3)cnc12	·	·	-1	-3	·	·	·	·
COCCCN1C(=O)C(CC(=O)NCc2cccc3ccccc23)CC(C(=O)N2CCCCCC2)=C1C (stereo not given)	·	·	0	-1	·	·	·	·
O=C(NCc1ccccc1)C1CCC(CNS(=O)(=O)c2cccs2)CC1 (stereo not given)	-8	3	-1	-7	-1	-6	·	·
Cc1cc(C)c(COc2ccc(/C=N/n3c(C)n[nH]c3=S)cc2)c(C)c1	37*	-14	1	-6	3	-10	-51	-7
COC(=O)C1=C(C)N(Cc2cccc(C(F)(F)F)c2)C(=NCc2cc(OC)c(OC)c(OC)c2)NC1c1ccc(Cl)cc1 (stereo not given)	·	·	-1	·	·	·	·	·
O=[N+]([O-])c1cc(/C=N/N/C(=N/c2ccccn2)c2ccccn2)ccc1O	24*	12	2	-5	-2	-9	27	-37
COc1ccc(/C=C/c2ccc3cccc(O)c3n2)c(OC)c1OC	35*	13	3	-9	-3	-9	-58	28
O=C1CCC[C@@H]2C[C@@]3(C[C@@H]4CCN1[C@H]24)Nc1cc([N+](=O)[O-])ccc1NC3=NC1CCCCC1	35*	16	2	-5	-3	-2	-24	-13
COc1cc(C=O)ccc1OCc1cn(CC(=O)c2ccc(O)cc2)nn1	-4	8	3	-3	-2	1	·	·
CCCN(CC(=O)Nc1ccccc1C)C(=O)c1ccc(-c2ccc(C(C)=O)cc2)o1	43*	14	·	-5	-3	-5	-60	-8
COc1ccccc1NC(=O)CSc1n[nH]c(-c2ccccn2)n1	39*	4	-1	-1	-1	-15	-63	-2
CCOC(=O)c1ccc(CC(=O)c2ccc(O)c(O)c2O)o1	-4	-6	3	-4	1	2	·	·
O=C(O)CCCCCCCCCCP(=O)(c1ccccc1)c1ccccc1	-2	15	-1	-4	-3	1	·	·
C=CCN=C1NC(c2cccc(C(F)(F)F)c2)C(C(=O)OC)=C(C)N1Cc1ccccc1C(F)(F)F (stereo not given)	·	·	-3	·	·	·	·	·
C=C(C)[C@@H]1C2=CC(C(=O)OC)=C(C[C@H](C(=C)C)[C@H]3O[C@H]3C3=C[C@H]1OC3=O)O2	·	·	1	1	·	·	·	·
COC(=O)C1=C(C)N(Cc2cccc(C(F)(F)F)c2)C(=NCc2ccc(OC)cc2)NC1c1ccc(Cl)cc1 (stereo not given)	·	·	-1	·	·	·	·	·
SMILES	HTR5A inv ctr	MOR-DOR inv ag-1	MsrA inh	MsrA act	OPRM1-OPRD1 ag	HTR5A ag	MOR-DOR inv ag-2	HTR5A inv confrm
COc1ccc(CC2NCCC3(O)CCCCC23)cc1 (stereo not given)	-29	2	-2	0	0	-1	·	·
O=C(Nc1c(-c2ccccc2)nc2ccccn12)c1ccccc1	-9	23	2	-5	-5	2	·	·
C=CCN=C1NC(c2ccc(F)cc2)C(C(=O)OC)=C(C)N1Cc1ccccc1C(F)(F)F (stereo not given)	·	·	0	·	·	·	·	·
O=C(NN1C(=O)/C(=C/c2ccc(O)c([N+](=O)[O-])c2)SC1=S)c1ccccc1Cl	28*	26	4	-3	-5	-3	-71	1
COC(=O)N/N=C/c1cn(Cc2ccc(F)cc2)c2ccccc12	2	16	0	-3	-3	-6	·	·
Brc1ccc(-c2nnc(-c3ccccc3Br)o2)cc1	40*	-16	0	-2	3	7	-49	-7
COc1ccccc1C=NNC(=O)c1ccncc1	-10	8	2	-3	-2	3	·	·
COC(=O)[C@]12C[C@H](CC(=O)NCc3ccc(OC)c(OC)c3)C(=O)N(CCC3=CCCCC3)C1=C[C@H](COCc1ccccc1)O[C@@H]2C	·	·	0	·	·	·	·	·
C=CCn1c(SCC(=O)Nc2ccc(F)cc2)nc2cc(C(=O)O)ccc2c1=O	43*	3	1	-9	-1	2	-13	-85
C/C(=N\Nc1nc(N2CCOCC2)nc(N2CCOCC2)n1)c1cccs1	23*	18	2	-5	-3	-8	-17	-7
CN(C)CCCN(C(=O)c1ccc(S(=O)(=O)N2CCOCC2)cc1)c1nc2ccc(F)cc2s1	-26	11	0	-2	-2	7	·	·
CC(C)(C)NC(=O)C1C(c2ccc(C(F)(F)F)cc2)=Nc2ccccc2N1C(=O)c1cccc(C(F)(F)F)c1 (stereo not given)	·	·	2	·	·	·	·	·
COc1cccc(/C=C/c2ccc3cccc(O)c3n2)c1OC	32*	-14	2	-1	3	-9	-68	12
S=c1[nH]nc(-c2ccc(Cl)cc2)n1/N=C/C=C/c1ccco1	·	·	2	-1	·	·	·	·
O=[N+]([O-])c1ccc(N/N=C/c2cccc(O)c2O)c(S(=O)(=O)N2CCOCC2)c1	48*	-6	3	-8	1	-9	-23	27
COc1cc(/C=N/NC(=O)c2ccc(NC(=O)C3CCCCC3)cc2)ccc1O	-1	16	4	-6	-3	-4	·	·
Cc1ccccc1C1c2[nH]c3ccccc3c2C[C@H]2C(=O)N(C3CCN(Cc4ccccc4)CC3)CC(=O)N12 (stereo not given in full)	32*	-11	1	1	2	-9	-22	-3
CCOC(=O)c1coc(CNC(=O)c2c(C)oc3c2CCCC3)c1	-36	0	1	-9	0	15	·	·
COCc1nnc(NC(=O)c2ccc(S(=O)(=O)N(C)Cc3ccccc3)cc2)o1	33*	-4	-1	-1	1	-13	26	4
